Compound activity from PubChem BioAssay.
Compounds with a hit are over-represented: about 5.1% of the library has one in this group of screens.
Cl transport mod = KCC2 cotransporter modulators, thallium flux, primary screen, cell-based, HEK293 KCC2, FluoZin-2 fluorescence, MLSMR; Solute carrier family 12 member 5 (Homo sapiens), Q9H2X9; KCC2 cells, thallium flux FluoZin-2 fluorescence; B-score of Tl+ flux slope (higher = more flux/activation; lower = inhibition) at 10 µM; 190,000 compounds, 2.2% hits;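 active means thallium flux slope and its plate-corrected score both differing from the plate sample mean at a set confidence after two filtering rounds, in either direction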;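 further: slope of fluorescence scaled to starting intensity during 10 to 20 s after thallium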
Target sequence (Q9H2X9 whole entry, looked up): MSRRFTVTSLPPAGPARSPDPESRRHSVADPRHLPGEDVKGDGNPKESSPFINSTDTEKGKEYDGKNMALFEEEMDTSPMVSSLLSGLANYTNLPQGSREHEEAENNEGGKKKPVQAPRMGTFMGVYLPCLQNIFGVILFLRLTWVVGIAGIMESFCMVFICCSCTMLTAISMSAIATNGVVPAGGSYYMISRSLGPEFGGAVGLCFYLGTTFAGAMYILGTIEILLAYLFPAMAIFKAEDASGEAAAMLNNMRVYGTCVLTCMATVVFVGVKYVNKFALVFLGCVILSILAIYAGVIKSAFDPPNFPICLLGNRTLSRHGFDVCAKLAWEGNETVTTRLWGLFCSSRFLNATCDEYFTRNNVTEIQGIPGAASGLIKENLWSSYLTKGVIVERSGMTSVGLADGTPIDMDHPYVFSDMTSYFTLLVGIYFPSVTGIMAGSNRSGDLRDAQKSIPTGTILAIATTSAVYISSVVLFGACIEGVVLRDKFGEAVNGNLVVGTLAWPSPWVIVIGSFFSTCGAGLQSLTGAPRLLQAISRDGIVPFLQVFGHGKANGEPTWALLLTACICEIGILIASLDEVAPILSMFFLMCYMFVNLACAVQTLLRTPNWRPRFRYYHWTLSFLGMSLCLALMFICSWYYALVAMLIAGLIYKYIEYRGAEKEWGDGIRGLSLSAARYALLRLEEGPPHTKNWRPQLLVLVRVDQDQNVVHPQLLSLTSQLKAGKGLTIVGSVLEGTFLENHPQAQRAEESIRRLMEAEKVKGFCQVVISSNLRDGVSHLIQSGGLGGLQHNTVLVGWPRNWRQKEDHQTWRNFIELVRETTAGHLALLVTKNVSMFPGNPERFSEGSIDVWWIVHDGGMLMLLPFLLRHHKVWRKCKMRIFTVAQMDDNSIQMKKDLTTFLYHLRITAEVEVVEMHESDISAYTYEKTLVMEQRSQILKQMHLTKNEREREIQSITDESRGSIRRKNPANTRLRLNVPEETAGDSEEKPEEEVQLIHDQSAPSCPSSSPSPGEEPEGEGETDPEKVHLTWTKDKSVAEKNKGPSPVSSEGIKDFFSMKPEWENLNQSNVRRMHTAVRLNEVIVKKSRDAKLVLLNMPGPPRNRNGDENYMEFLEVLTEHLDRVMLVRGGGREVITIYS
S1P3 antagonist = S1P3 receptor antagonists, primary screen, cell-based; Sphingosine 1-phosphate receptor 3 (Homo sapiens), Q99500; CHO S1P3 NFAT-BLA reporter, FRET fluorescence, antagonist mode; inhibition, % at 4.98 µM; 170,000 compounds, 0.27% hits;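 active means inhibition above the plate cutoff, the mean inhibition of test wells on that plate plus 3 SD, cut at about 28% in these data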;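 further: cells challenged with S1P at its EC80 of 0.8 µM; blue over green emission ratio from cleaved BLA substrate after 4 h stimulation; 0% = S1P-stimulated wells and 100% = unstimulated DMSO-only wells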
S1P4 ag = S1P4 receptor agonists, primary screen, cell-based. activation, % at 4.98 µM. AID 1509, 2009. S1P4-expressing cell line, agonist reporter assay. 220,000 compounds, 0.35% hits; in the data active means activation above about 11%;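 further: 0% = DMSO vehicle and 100% = reference agonist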
RAM inhibit = inhibitors of the yeast RAM network, primary screen, dse1pr::URA3 reporter, 5-FOA selection. S. cerevisiae dse1pr::URA3 reporter, 5-FOA growth OD615, 2 d; analog-sensitive cbk1-as2 kinase mutant strain. inhibition, % at 50 µM. 190,000 compounds, 1.8% hits. AID 868, 2007;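 active means inhibition above a set limit, 3 SD over mean compound inhibition, cut at about 8.4% in these data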;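 further: 0% = DMSO-only wells with no growth and 100% = 10 µM 1-NA-PP1 full growth; inhibition rescues growth on 5-FOA so higher OD means more RAM inhibition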
S1P4 antagonist = S1P4 receptor antagonists, primary screen, cell-based | S1P4-expressing cells, antagonist mode, reporter read-out | inhibition, % at 4.98 µM | 220,000 compounds, 0.26% hits; in the data active means inhibition above about 29%;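 further: 0% = wells stimulated with agonist and 100% = vehicle wells without agonist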
ROMK mod = ROMK potassium channel modulators, primary screen, cell-based, thallium flux, MLSMR library. Tet-inducible ROMK, thallium flux fluorescence; actives lie on both sides. B-score at 10 µM. ATP-sensitive inward rectifier potassium channel 1 (Homo sapiens), P48048. 130,000 compounds, 2% hits;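 active means signal ratio slope over the read window, or its plate-corrected B-score, at least 3 SD from the plate mean, either direction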;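 further: B-score of the F/F0 ratio slope over 7 to 12 s after thallium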
ROMK retest = ROMK channel modulator hit retest, confirmation, cell-based, thallium flux, duplicate, resupplied hits | shares compounds with ROMK mod | fluorescence ratio; stronger effect = lower value | normalized thallium flux (F/F0 slope) at 10 µM | 3,000 compounds, 54% hits | AID 1917, 2009;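 active means Flux at 10 µM at least 3 SD below or above vehicle control mean in one or both replicates; inconclusive means no clear call, values can overlap the other calls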
An asterisk follows results filed as active.

`Cc1c(CCCN)c2ccccc2n1Cc1ccccc1` gave S1P3 antagonist -25, S1P4 ag 2, RAM inhibit 0, S1P4 antagonist -4, ROMK mod -2.9* and ROMK retest 0.05*.
Cc1noc(NS(=O)(=O)c2ccc(N/C=C\C(=O)c3ccc4c(c3)OCO4)cc2)c1C was read as S1P4 ag -1, RAM inhibit 8 and S1P4 antagonist -31.
`Cc1ccc(C(=O)NNC(=O)CSc2n[nH]c(-c3cccnc3)n2)cc1` gave Cl transport mod 0.63, S1P3 antagonist 4, S1P4 ag -1, RAM inhibit 3, S1P4 antagonist -1 and ROMK mod -1.1.
CN(C)CCCNC(CC(=O)Nc1cccc([N+](=O)[O-])c1)C(=O)O (stereo not given) was read as Cl transport mod -0.4, S1P3 antagonist -5, S1P4 ag 2, RAM inhibit 2, S1P4 antagonist -24 and ROMK mod -0.4.
O=C(c1cc2c(s1)CCCC2)N1CCN(S(=O)(=O)c2ccccc2C(F)(F)F)CC1 was read as Cl transport mod -0.91, S1P3 antagonist 2, S1P4 ag -3, RAM inhibit 4, S1P4 antagonist 10 and ROMK mod -0.02.
Screening COc1ccc(-c2nnnn2-c2ccc(F)cc2F)cc1 returned Cl transport mod -0.26, S1P3 antagonist -10, S1P4 ag 0, RAM inhibit 1, S1P4 antagonist 12, ROMK mod -3.3* and ROMK retest inconclusive.
`Cn1c(=O)c2c(ncn2Cc2ccc(Cl)c(Cl)c2)n(C)c1=O` gave Cl transport mod -0.051, S1P4 ag -1, RAM inhibit 3, S1P4 antagonist -4, ROMK mod -2.1* and ROMK retest inconclusive.
`COc1ccccc1NNC(=O)c1cc(C(C)(C)C)nn1Cc1ccccc1` gave Cl transport mod 0.54, S1P3 antagonist 25, S1P4 ag -1, S1P4 antagonist 2 and ROMK retest 0.066*.
N=C1/C(=C/c2cccn2Cc2ccc(Cl)cc2)C(=O)N=C2SC=CN12 was read as Cl transport mod 1.2, S1P3 antagonist 1, S1P4 ag 0, RAM inhibit 7, S1P4 antagonist -10 and ROMK mod -0.098.
`O=[N+]([O-])c1ccc2c(c1)/C(=N\O)c1ccccc1-2` gave Cl transport mod 0.19, S1P3 antagonist 1, S1P4 ag -1, S1P4 antagonist 6, ROMK mod -2.9* and ROMK retest inconclusive.
`CC(C)N=C(NC#N)SCc1ccc(F)cc1` gave Cl transport mod -0.84, S1P3 antagonist -18, S1P4 ag 0, RAM inhibit 3, S1P4 antagonist 12 and ROMK mod -0.18.
For Cc1ccc(CSCC(=O)N2CCN(c3ccc(F)cc3)CC2)cc1 the results were Cl transport mod -0.7, S1P4 ag -1, RAM inhibit -1 and S1P4 antagonist -10.
`COc1ccc(-n2c(C)c([N+](=O)[O-])c3ccc(O)c(CN(C)C)c32)cc1` gave Cl transport mod -0.8, S1P4 ag 3, RAM inhibit -1, S1P4 antagonist -15 and ROMK retest 0.033*.
`O=C(NCc1ccco1)C1CCCN1C(=O)Nc1ccc(Cl)cc1` (stereo not given) gave Cl transport mod 0.07, S1P3 antagonist -12, S1P4 ag 3, RAM inhibit 1, S1P4 antagonist -26 and ROMK mod -0.85.
For CCOc1ccc(S(=O)(=O)N(C)CCO)cc1-c1nc2c(C(C)(C)C)nn(C)c2c(=O)[nH]1 the results were S1P4 ag 2, RAM inhibit 3, S1P4 antagonist -13, ROMK mod -4.3* and ROMK retest 0.048*.
`NC(=O)c1ccc(NC(=O)Cc2csc(-c3ccccc3)n2)cc1` gave Cl transport mod -0.87, S1P3 antagonist 1, S1P4 ag 1, RAM inhibit 1, S1P4 antagonist -6 and ROMK mod 0.63.
Cc1ccc(CSc2nnc(-c3ccc(NS(=O)(=O)c4ccccc4)cc3)o2)cc1 was read as Cl transport mod -0.71, S1P3 antagonist -15, S1P4 ag 0, RAM inhibit 6, S1P4 antagonist -9 and ROMK mod 0.24.
`CC(=O)Nc1ccccc1P(=O)(c1ccccc1)c1ccccc1OC(C)=O` (stereo not given) gave Cl transport mod 0.63, S1P3 antagonist 7, S1P4 ag 0 and S1P4 antagonist -10.
Screening CCc1c(C(=O)Nc2ccc(OC)cc2)[nH]c(C)c1C(C)=O returned Cl transport mod -1.3, S1P3 antagonist 3, S1P4 ag 3, RAM inhibit 1 and S1P4 antagonist -17.
Screening CCc1ccc(C(=O)OCC(=O)c2c(N)n(CC(C)C)c(=O)n(C)c2=O)cc1 returned S1P3 antagonist 10, S1P4 ag 1, RAM inhibit 1, S1P4 antagonist -14, ROMK mod -11* and ROMK retest 0.082.
Screening C=CCNc1sc(C(=O)c2ccc(Br)s2)c(N)c1C#N returned Cl transport mod -3.1, S1P4 ag 0, RAM inhibit 7, S1P4 antagonist -10, ROMK mod -3.6* and ROMK retest 0.056*.
For COc1ccc(CCN2C(=O)CC(N3CCN(C/C=C/c4ccccc4)CC3)C2=O)cc1OC (stereo not given) the results were Cl transport mod -0.093, S1P3 antagonist 14, S1P4 ag 0, S1P4 antagonist -1 and ROMK mod -0.075.
`CCc1cc2c(NCc3ccco3)ncnc2s1` gave S1P4 ag 0, RAM inhibit 0, S1P4 antagonist -6, ROMK mod -3.9* and ROMK retest 0.076.
Screening CSc1ccc(/C=C(\C#N)C(=O)NC2CCCCC2C)cc1 (stereo not given) returned Cl transport mod 1.7, S1P3 antagonist 5, S1P4 ag 2, RAM inhibit 8, S1P4 antagonist -9, ROMK mod -3.1* and ROMK retest 0.046*.
Screening Cc1ccccc1-n1sc2cc(F)ccc2c1=O returned Cl transport mod 1.4, S1P3 antagonist -17, S1P4 ag 0, RAM inhibit 7, S1P4 antagonist -8, ROMK mod -4.7* and ROMK retest 0.057*.
For CCC1CCCCN1C(=O)COc1c(Br)cc(Br)c2cccnc12 (stereo not given) the results were Cl transport mod 1.6, S1P3 antagonist -11, S1P4 ag -2, RAM inhibit -2, S1P4 antagonist -6, ROMK mod -4.1* and ROMK retest 0.059*.
